# Test results taken from PMC7819943, “Rice protein-binding microarrays: a tool to detect cis-acting elements near promoter regions in rice”.
# Whole data set: some 68,000 sequences, median “fluorescence intensity (a.u.)” near 9,100, cut for the highest 2% near 16,000. This is one part of a sample in which the highest values are shown more often than they occur.
# Target: OsWRKY34 (Oryza sativa, UniProt Q0JBA9 1-250)
# Experiment: protein-binding microarray (RPBM); PBS, 2% BSA, 51.3 ng/ul salmon testes DNA, 50 uM zinc acetate, 200 nM TF, 25 C, 1 h; high values mean tight binding
# Conditions: protein: recombinant; tags: N-terminal polyhistidine and DsRed monomer fusion (pET32a); label: CyDye5-dUTP incorporated in the synthesized complementary strand; 3' TTTTT single-stranded linker to array surface; dsDNA, one strand shown
# In short: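 Using Ni–NTA, transcription factors fused N-terminally to polyhistidine and DsRed were purified after expression in E. coli BL21-CodonPlus. These were incubated at 200 nM with a blocked, double-stranded custom Agilent array for 1 h at 25 °C in a buffer containing 50 µM zinc acetate, and the array was washed. The binding signal is per-feature fluorescence intensity (arbitrary units) on an Axon 4000B scanner.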
# Chain of OsWRKY34 (Q0JBA9 entry or part of it): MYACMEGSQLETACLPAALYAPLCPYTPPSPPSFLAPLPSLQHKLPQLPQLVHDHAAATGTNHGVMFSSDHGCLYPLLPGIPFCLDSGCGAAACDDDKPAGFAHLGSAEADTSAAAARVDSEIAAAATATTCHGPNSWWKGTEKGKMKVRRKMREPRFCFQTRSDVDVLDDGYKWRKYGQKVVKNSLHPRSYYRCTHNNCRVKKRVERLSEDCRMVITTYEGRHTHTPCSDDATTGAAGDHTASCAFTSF
row,Sequence,binding signal
1,GCTCGGGCATCCTTTTTAAGGGCTCGGGGCGGCGGAATCACGGAGTCACCTAGTGCAG,8290 fluorescence intensity (a.u.)
2,ATTTTATTGTTGCGGTTGCCAATCAACAACGACGTCATTTCGGAGTCACCTAGTGCAG,9550 fluorescence intensity (a.u.)
3,TATATATATATATATATATATATATAGAAATTAAGTCAAACGGAGTCACCTAGTGCAG,8940 fluorescence intensity (a.u.)
4,AAAATTCCTAAAACTACTTGCTACTATTCTCTCTCCAACTCGGAGTCACCTAGTGCAG,8240 fluorescence intensity (a.u.)
5,TATTATTATGATGGGTTTGTATATTAAAATTGTCAGTTTGCGGAGTCACCTAGTGCAG,8110 fluorescence intensity (a.u.)
6,ATCACATCAACCTGTCATATACACACAACTTTTCAGTCATCGGAGTCACCTAGTGCAG,8530 fluorescence intensity (a.u.)
7,GTGTTCATTGCTAGTTGCATTGTGGTTTTCTAGTTAATTACGGAGTCACCTAGTGCAG,9000 fluorescence intensity (a.u.)
8,TTATTATGGTTATATTGTACTAATTCATTGTCCAGGTTTTCGGAGTCACCTAGTGCAG,8430 fluorescence intensity (a.u.)
9,TTAGTATAGCTGTATTCTTCCCAACTTCCTATTTTCCTCTCGGAGTCACCTAGTGCAG,8540 fluorescence intensity (a.u.)
10,CTCTCACACCGTGCCATATCCCGAACATCCCTTGATCGAACGGAGTCACCTAGTGCAG,9530 fluorescence intensity (a.u.)
11,GGGAAACCAGGCTATCCTCTTGGTCACTCTGCACCAATTCCGGAGTCACCTAGTGCAG,10500 fluorescence intensity (a.u.)
12,AATGGTCAAACACGTATTTAAAAAGTCAACGGTGTCAAACCGGAGTCACCTAGTGCAG,14100 fluorescence intensity (a.u.)
13,GTTCCTTTCAGAAACTGGCATTCGAGTTTTGAGTTTCTCGCGGAGTCACCTAGTGCAG,8720 fluorescence intensity (a.u.)
14,GATACAACCATTGCTCACATCATGGATGAACAAGATGACACGGAGTCACCTAGTGCAG,8160 fluorescence intensity (a.u.)
15,GAATTATTAGGGAGAAAGGAGTTGCAGGGTGGGGATTGTTCGGAGTCACCTAGTGCAG,8330 fluorescence intensity (a.u.)
16,ATCATCACTCCATTGCCGCTGTATTTGTTGTCATCGTTTTCGGAGTCACCTAGTGCAG,11200 fluorescence intensity (a.u.)
17,TAGATAGGGGATGTATAGGACAAGAGAGAACACATGCATTCGGAGTCACCTAGTGCAG,8690 fluorescence intensity (a.u.)
18,CTTTGGTCAAAGTCAAATTGTTTTAAGTTTGACCAAGTTTCGGAGTCACCTAGTGCAG,19600 fluorescence intensity (a.u.)
19,CCATATCGTTTTGACGTTTTTAGTGTAGGTCAATTTATAGCGGAGTCACCTAGTGCAG,8170 fluorescence intensity (a.u.)
20,ACTTTATTGTTTTTCTTCTTATTTTATTTCTCTGTTCTTTCGGAGTCACCTAGTGCAG,10300 fluorescence intensity (a.u.)
21,AGATTGGGTTTGGGTGGTGTGAGGATTGATTTGTTTTTTTCGGAGTCACCTAGTGCAG,17800 fluorescence intensity (a.u.)

row,Sequence,binding signal
1,GCGGCCAGGCCACCTCCAGCTCTTTTCACTCCTGGCTAACCGGAGTCACCTAGTGCAG,9500 fluorescence intensity (a.u.)
2,GCTGCGGCCGTCAACGTGGTCGTCGTCTCCGCGGCCGCCGCGGAGTCACCTAGTGCAG,46900 fluorescence intensity (a.u.)
3,GGGATTTTGTGTTTTTGGTTTTTCTGGAGGGTGCAGAAGGCGGAGTCACCTAGTGCAG,14700 fluorescence intensity (a.u.)
4,ACTAAGTGCGTGATTGTTTCAGATTTGTTTGGGTTGCGGTCGGAGTCACCTAGTGCAG,9410 fluorescence intensity (a.u.)
5,ATATATATATATATATATATATATATATATAATCTCTCCTCGGAGTCACCTAGTGCAG,9910 fluorescence intensity (a.u.)
6,GTTTGACACCGTGGACTTTTTTAAATATGTTTGACCATTCCGGAGTCACCTAGTGCAG,11800 fluorescence intensity (a.u.)
7,AAGCGGGGATTTTATGTGGGCAGTGGGTTTTCTTCTTAAACGGAGTCACCTAGTGCAG,19300 fluorescence intensity (a.u.)
8,TTTCACCTAGTCCTAGCCTAATTCGTCTATCTTTATCAATCGGAGTCACCTAGTGCAG,9710 fluorescence intensity (a.u.)
9,ACGTATTTGTGAGGGGATTTGGTACCATTACATCTGTTTTCGGAGTCACCTAGTGCAG,8192 fluorescence intensity (a.u.)
10,ACTTTCTTTTTTTCTTTTTAACCTTGACCTTTACTGGCATCGGAGTCACCTAGTGCAG,8690 fluorescence intensity (a.u.)
11,ATACTCCCTCCGTTTCAAAATGTTTGACATCGTTGACTTTCGGAGTCACCTAGTGCAG,9980 fluorescence intensity (a.u.)
12,TCTATCTGCCTGACTATCTCTATCTCGATCTCGTCCAGGACGGAGTCACCTAGTGCAG,9860 fluorescence intensity (a.u.)
13,TTCTTCACCGTTTTGTTTTCTCTGCGCCTCAAATTTCCTTCGGAGTCACCTAGTGCAG,12000 fluorescence intensity (a.u.)
14,TCCTTCTCTGACTCTGTCTTGGCCATCCTATTCCTAGCTCCGGAGTCACCTAGTGCAG,10600 fluorescence intensity (a.u.)
15,TCGTCATCATCCTCGCCGCCATCGCCATCGCCATTGCCTACGGAGTCACCTAGTGCAG,9180 fluorescence intensity (a.u.)
16,CCTTAACACTTAATCCATGTGATGCATCTGTCATGCAACTCGGAGTCACCTAGTGCAG,8250 fluorescence intensity (a.u.)
17,GTCTCACTCTCCCAATCCGCCTCGGCCCGAGCGCGCGCGCCGGAGTCACCTAGTGCAG,9530 fluorescence intensity (a.u.)
18,TATTTGACTTCCGGCTTTTGTTTCCTTGATACTTTACTCTCGGAGTCACCTAGTGCAG,9780 fluorescence intensity (a.u.)
19,GTTTCAAAATGTTTGACACCGTTGACTTTTTAGTACGTGTCGGAGTCACCTAGTGCAG,22500 fluorescence intensity (a.u.)
20,TCACCATCTCGACTCAGCCAATCCATTTCTAAATTTTATACGGAGTCACCTAGTGCAG,8690 fluorescence intensity (a.u.)
21,TTTCTTTTCATATATTTTTGTTTATTTTCTCTCATTTCTCCGGAGTCACCTAGTGCAG,11300 fluorescence intensity (a.u.)

row,Sequence,binding signal
1,GTATTTTAAGCATATTTTTTCGTTTTTTATATTTGTAAAACGGAGTCACCTAGTGCAG,11000 fluorescence intensity (a.u.)
2,AAATATTTGACCGTTCGTTTATTATTTTTATTTTTTTTACCGGAGTCACCTAGTGCAG,12200 fluorescence intensity (a.u.)
3,ATATATATATATATATATATATATATATATAGTGGAATGACGGAGTCACCTAGTGCAG,12300 fluorescence intensity (a.u.)
4,CCCTCCGTTTCAAAATGTTTGACACCGTTGACTTTTTAGCCGGAGTCACCTAGTGCAG,28700 fluorescence intensity (a.u.)
5,GGTAGACGGCGTCGTACCCGTCCTCCTCGCCGGACCGCATCGGAGTCACCTAGTGCAG,8840 fluorescence intensity (a.u.)
6,ACCACCCTACCTAGCTTAGAATATTTACCATGCATTCTCTCGGAGTCACCTAGTGCAG,11100 fluorescence intensity (a.u.)
7,GTTTATCTCTATCTTTTTTTCATCTTCTCTCTATATATATCGGAGTCACCTAGTGCAG,11000 fluorescence intensity (a.u.)
8,GACACGGAAAATCATGGTTTGACTTTTTTTTTTGGGACGGCGGAGTCACCTAGTGCAG,19400 fluorescence intensity (a.u.)
9,GCCTTTTTAAATTTTTTTATCACATCAAAACTTTTTTATACGGAGTCACCTAGTGCAG,8370 fluorescence intensity (a.u.)
10,AAGTTTAGGGTGAGCAATGTCTGGTTTTCGGGTTCAGGGGCGGAGTCACCTAGTGCAG,13300 fluorescence intensity (a.u.)
11,TGGCTGAGCTTCTTTGCGTGTTCTTGTTTGGGTTTTGGGGCGGAGTCACCTAGTGCAG,18700 fluorescence intensity (a.u.)
12,ACCACCACCGTCTCAACTCTCTCTCAGACTGTCCGCCATGCGGAGTCACCTAGTGCAG,8030 fluorescence intensity (a.u.)
13,CCGCACAATCCGCGCCGCCATCAGTTCGCTCTCGCCACCACGGAGTCACCTAGTGCAG,9020 fluorescence intensity (a.u.)
14,GGGGAGGTTGCTGCTGCTGCTGGGCGGGTGGGCGGAGGGGCGGAGTCACCTAGTGCAG,28100 fluorescence intensity (a.u.)
15,GCCCGTTGCTCATCTCTCTCATCGTTTATCGCATTAAAATCGGAGTCACCTAGTGCAG,17900 fluorescence intensity (a.u.)
16,CCATCTGTCATATTTGTCATCGTTGACTTTTTTAAATATACGGAGTCACCTAGTGCAG,13600 fluorescence intensity (a.u.)
17,ACGCCTACAATGGTACTGTGTTTTTTTTATGATAGCGGTGCGGAGTCACCTAGTGCAG,8060 fluorescence intensity (a.u.)
18,CTGATTTGCGGGTTCCACATGGATTTTATTTTTTTGTTTCCGGAGTCACCTAGTGCAG,11400 fluorescence intensity (a.u.)
19,ATGCCATTTTTCCCGTTTGTTGCAATTGCAAAACATTTTTCGGAGTCACCTAGTGCAG,8580 fluorescence intensity (a.u.)
20,GCATCGTGGGGTGTGGGTGGCGGTTTTGGAGGGGAGAGGTCGGAGTCACCTAGTGCAG,23200 fluorescence intensity (a.u.)
21,GGTGAAGCTCTGCGCTGACACGTTGATGCAGCGGAGCACGCGGAGTCACCTAGTGCAG,18900 fluorescence intensity (a.u.)

row,Sequence,binding signal
1,TTTTTCTTTTTATTGTCTTGTTCTCGTGCGTGTTGAAAAACGGAGTCACCTAGTGCAG,20300 fluorescence intensity (a.u.)
2,TCGTTGACTTTTTTCTTAGTCAAATTTCTTTAAGTTTGACCGGAGTCACCTAGTGCAG,42400 fluorescence intensity (a.u.)
3,AATTCAAATTCATACTGTTCAAACAAAGTCATATAGAAAACGGAGTCACCTAGTGCAG,28600 fluorescence intensity (a.u.)
4,GTATGACGCCGTTGACTTTTTGGCCAACGTTTGACCATTCCGGAGTCACCTAGTGCAG,41500 fluorescence intensity (a.u.)
5,CTCTGCACGTTTCTTTCCCCTAACAAATACATGTACACACCGGAGTCACCTAGTGCAG,9590 fluorescence intensity (a.u.)
6,CTACTTTCACTCCCACCCACCCGACACAGCCGGAGCGCGCCGGAGTCACCTAGTGCAG,8630 fluorescence intensity (a.u.)
7,GGGAGGGAGCCAGAGCGGCGGGCGTGGGGTTGGAGGAGGGCGGAGTCACCTAGTGCAG,9900 fluorescence intensity (a.u.)
8,TAACTTCTCAACTTTTTCACCATCTAAACACAGTCTTCATCGGAGTCACCTAGTGCAG,8400 fluorescence intensity (a.u.)
9,GCTATCTCCATCGTCTCTTTCCTTGACCACAGCGGCAATGCGGAGTCACCTAGTGCAG,9860 fluorescence intensity (a.u.)
10,CTAAATATTTGACGCCGTTGACTTTTTAAAACATGTTTGACGGAGTCACCTAGTGCAG,30500 fluorescence intensity (a.u.)
11,ACTTTTTAAAACATGTTTGACCGTTCATCTTATTTAAAAACGGAGTCACCTAGTGCAG,8690 fluorescence intensity (a.u.)
12,TACTCAATGTCTAATGGGGTGTTTGGATGGGACTAATTTTCGGAGTCACCTAGTGCAG,13000 fluorescence intensity (a.u.)
13,AGGGGTGGATGCGCGTGGGCTGGTGGTGGTGGTGGGGATGCGGAGTCACCTAGTGCAG,19100 fluorescence intensity (a.u.)
14,TGTGGAGTTTGAGGATTGCACAATAATCTCAGGGGCGGGCCGGAGTCACCTAGTGCAG,8590 fluorescence intensity (a.u.)
15,CCCACACCACCTCGCCCAATTAAACCCTCACCCATTCTTTCGGAGTCACCTAGTGCAG,9140 fluorescence intensity (a.u.)
16,GACGGCGCCCTGCGGCTTCGGTTGCGGGGTGGGTGGTGGCCGGAGTCACCTAGTGCAG,10300 fluorescence intensity (a.u.)
17,CTCTACTTCTAATGTTCCTTATTTTTTTTCCGAGTTTCTACGGAGTCACCTAGTGCAG,9390 fluorescence intensity (a.u.)
18,CGATTTCGACCAATCTAGCCGCTATGTGCACTCCTTTTCCCGGAGTCACCTAGTGCAG,12100 fluorescence intensity (a.u.)
19,GGAGATCCTGAGGCAGCGGGGAGAGGGGAGGTGGGCGATGCGGAGTCACCTAGTGCAG,10500 fluorescence intensity (a.u.)
20,TCTTTTTGTTTGACTTTTTTAAAACCACAGGTCACCCTTACGGAGTCACCTAGTGCAG,14800 fluorescence intensity (a.u.)
21,CTCGGGAATTCGGGTGGTTTGGTTGGGTTTCGTGGAGAATCGGAGTCACCTAGTGCAG,18700 fluorescence intensity (a.u.)
